For 36 molecules, Potency results are on record in PubChem BioAssay (NCATS).

Results filed as inconclusive are left out. Where a call stands in place of a potency, no number is given. The source made the active and inactive calls. Calls come from the whole dose curve; as a rule, active = well fitted inhibition curve with a large enough effect; inconclusive = small, poorly fitted or top-dose-only effect; inactive = flat fitted curve, though single readings scatter.
Potency is the fitted concentration of half-maximal effect.

Voltage-gated inwardly rectifying potassium channel KCNH2 (Homo sapiens), sequence (Q12809 whole entry, looked up): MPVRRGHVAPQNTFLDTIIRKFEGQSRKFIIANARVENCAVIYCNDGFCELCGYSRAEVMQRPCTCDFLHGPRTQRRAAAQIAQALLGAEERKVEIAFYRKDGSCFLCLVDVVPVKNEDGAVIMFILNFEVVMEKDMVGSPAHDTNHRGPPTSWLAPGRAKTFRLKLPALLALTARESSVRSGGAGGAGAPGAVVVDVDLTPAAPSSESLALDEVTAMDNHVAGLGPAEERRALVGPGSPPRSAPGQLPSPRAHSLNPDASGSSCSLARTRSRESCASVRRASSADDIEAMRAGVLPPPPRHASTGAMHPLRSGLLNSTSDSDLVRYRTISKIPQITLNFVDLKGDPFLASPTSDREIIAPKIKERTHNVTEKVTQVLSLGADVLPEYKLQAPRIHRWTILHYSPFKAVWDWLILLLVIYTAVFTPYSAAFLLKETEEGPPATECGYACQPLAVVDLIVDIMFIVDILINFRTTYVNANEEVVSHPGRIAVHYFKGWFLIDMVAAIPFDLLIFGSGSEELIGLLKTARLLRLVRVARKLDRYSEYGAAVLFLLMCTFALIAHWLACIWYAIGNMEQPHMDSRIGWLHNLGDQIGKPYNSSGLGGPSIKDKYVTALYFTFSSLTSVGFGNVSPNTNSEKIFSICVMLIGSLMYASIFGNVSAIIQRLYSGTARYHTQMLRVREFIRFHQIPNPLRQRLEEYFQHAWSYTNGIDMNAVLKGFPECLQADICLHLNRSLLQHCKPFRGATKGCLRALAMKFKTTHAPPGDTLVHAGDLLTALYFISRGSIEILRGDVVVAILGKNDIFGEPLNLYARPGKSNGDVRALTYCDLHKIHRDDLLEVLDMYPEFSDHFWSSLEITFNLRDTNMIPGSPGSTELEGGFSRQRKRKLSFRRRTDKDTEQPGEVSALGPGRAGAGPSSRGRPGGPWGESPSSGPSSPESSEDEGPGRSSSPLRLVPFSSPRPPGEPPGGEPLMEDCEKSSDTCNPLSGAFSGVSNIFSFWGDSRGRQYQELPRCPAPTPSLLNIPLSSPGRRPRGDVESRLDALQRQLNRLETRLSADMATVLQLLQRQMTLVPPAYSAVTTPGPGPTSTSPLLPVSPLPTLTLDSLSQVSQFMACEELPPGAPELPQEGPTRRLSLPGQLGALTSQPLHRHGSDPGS

The assay concerns the target Voltage-gated inwardly rectifying potassium channel KCNH2 (Homo sapiens) (UniProt Q12809). Description: qHTS Assay for Small Molecule Inhibitors of the Human hERG Channel Activity (AID 588834).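 Note: lower thallium flux fluorescence means stronger hERG block; nearly all actives have a fitted effect of over 50% in size.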 To be noted: U2OS BacMam hERG, FluxOR thallium flux fluorescence; series mostly up to 46.1 µM. In outline:
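Kinetic FDSS fluorescence; U2OS + hERG BacMam (~100 virus particles/cell); FluxOR Tl+ flux; ~10 min cpd; AC50 (Hill).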
For `CC(C)(Cc1c[nH]c2ccccc12)NCC(O)COc1ccccc1C#N` (stereo unspecified), the Potency was 2.82 µM (active).

Consider `CC(O)Cn1cnc2c1c(=O)n(C)c(=O)n2C` (stereo unspecified), for which the Potency result was “inactive”.

As to `CCOc1ccccc1OCCN[C@H](C)Cc1ccc(OC)c(S(N)(=O)=O)c1`, the Potency is 14.1 µM (active).

As for `O=C(c1ccc(F)cc1)C1CCN(CCn2c(=S)[nH]c3ccccc3c2=O)CC1`, the Potency was 0.251 µM (active).

On to `O=[N+]([O-])c1ccc(/C=N\O)o1`, for which the Potency entry is “inactive”.

As for `Cc1c(-c2ccccc2)oc2c(C(=O)OCCN3CCCCC3)cccc2c1=O`, the Potency entry is “inactive”.

`Nc1nc(N)c(-c2ccccc2)s1`: the Potency entry was “inactive”.

For the molecule `O=C(O)C1(C(=O)O)CCC1.[NH2-].[NH2-].[Pt+2]`, the Potency result was “inactive”.

In the case of `Cc1c[nH]c2ccccc12`, the Potency result is “inactive”.

Turning to `NS(=O)(=O)c1cc(C(=O)O)cc(N2CCCC2)c1Oc1ccccc1`, the Potency result was “inactive”.

In the case of `O=C(Nc1ccc([N+](=O)[O-])cc1)Nc1ccc([N+](=O)[O-])cc1`, the Potency was 14.1 µM (active).

As for `c1ccc(CC2=NCCN2)cc1`, the Potency result is “inactive”.

In the case of `CCN1CCN(C(=O)N[C@@H](C(=O)N[C@@H]2C(=O)N3C(C(=O)O)=C(CSc4nnnn4C)CS[C@H]23)c2ccc(O)cc2)C(=O)C1=O`, the Potency entry is “inactive”.

`C[C@H]1[C@H]2CC[C@H]3[C@@H]4CC=C5C[C@@H](N(C)C)CC[C@]5(C)[C@H]4CC[C@]23CN1C`: the Potency result is “inactive”.

Take `CC(=O)O[C@]1(C(C)=O)CC[C@H]2[C@@H]3C=C(Cl)C4=CC(=O)CC[C@]4(C)[C@H]3CC[C@@]21C`: the Potency result is “inactive”.

Consider `CCNC(=O)NCc1cccc(Cl)c1`, for which the Potency result is “inactive”.

In the case of `O=C(O)Cc1csc(-c2ccc(Cl)cc2)n1`, the Potency result was “inactive”.

As to `O=C(CCN1CCN2CCCC2C1)N1c2ccccc2Sc2ccc(Cl)cc21` (stereo unspecified), the Potency is 15.8 µM (active).

For `CCCN(CCc1cccs1)[C@H]1CCc2c(O)cccc2C1`, the Potency was 1 µM (active).

Take `CCC1NC(=O)c2cc(S(N)(=O)=O)c(Cl)cc2N1` (stereo unspecified): the Potency result is “inactive”.

`CC(=O)NC(=O)c1ccccc1O`: the Potency entry was “inactive”.

On to `CN1CCC(OC(c2ccccc2)c2ccccc2)CC1`, for which the Potency was 4.47 µM (active).

With `CN(C)CCOC(=O)C(c1ccccc1)C1(O)CCCC1` (stereo unspecified), the Potency entry was “inactive”.

Regarding `CN1CCN(C2=Nc3ccccc3Sc3ccc(Cl)cc32)CC1`, the Potency is 14.1 µM (active).

Consider `Cc1cc(NS(=O)(=O)c2ccc(N)cc2)nc(C)n1`, for which the Potency result is “inactive”.

As for `CCCCN1C[C@H](O)[C@@H](O)[C@H](O)[C@H]1CO`, the Potency result was “inactive”.

Turning to `Cn1c(=O)c2[nH]c(Br)nc2n(C)c1=O`, the Potency result was “inactive”.

Regarding `CC(=O)Nc1ccc(OC(=O)c2ccccc2OC(C)=O)cc1`, the Potency result is “inactive”.

`O=C1OC2(c3ccccc31)c1cc(Br)c(O)c(Br)c1Oc1c2cc(Br)c(O)c1Br`: the Potency is 5.62 µM (active).

Turning to `Cc1cn([C@H]2C[C@H](F)[C@@H](CO)O2)c(=O)[nH]c1=O`, the Potency entry was “inactive”.

As for `CC(C)Cc1ccc(CC(=O)O)cc1`, the Potency entry is “inactive”.

In the case of `CN=C(N)NCCC[C@H](N)C(=O)O`, the Potency entry is “inactive”.

Take `O=C(O)CCC(=O)Nc1ccc(S(=O)(=O)Nc2nccs2)cc1`: the Potency result is “inactive”.

`Nc1nc(-c2ccccc2)c(Br)c(=O)[nH]1`: the Potency entry is “inactive”.

As to `CC(=O)N[C@@H](CCC(=O)O)C(=O)O`, the Potency entry was “inactive”.

In the case of `COc1ccc(CN(CCN(C)C)c2ncccn2)cc1`, the Potency result is “inactive”.
